This is part of a sample that, as a whole, favours compounds with a hit. Of some 79,000 tested, about 15% had one in any assay. Unmarked numbers belong to inactive results. The source made the active and inactive calls. Cut-off read from the data, not from the text of the source: active = growth inhibition above about 70%; inactive = the rest.

Assay [1] in a line: NCI Yeast Anticancer Drug Screen. Data for the rad50 strain (AID 155).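 Note: 0% = growth of vehicle-only cultures of the same strain.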 Particulars: S. cerevisiae rad50 strain growth inhibition, active compounds read high. An outline of the steps:
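Relative growth inhibition (compound vs vehicle) was measured in yeast with a defined repair-gene alteration.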

The nature of assay [2]: NCI Yeast Anticancer Drug Screen. Data for the mec2-1 strain (AID 157). Particulars: S. cerevisiae mec2-1 strain, active compounds read high. An outline of the steps:
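Growth inhibition is read against vehicle-treated controls after compound exposure of the mec2-1 yeast strain, which is defective in DNA damage repair or cell cycle control.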

Assay [3] is described as follows: NCI Yeast Anticancer Drug Screen. Data for the sgs1 mgt1 strain (AID 161).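 Note: 0% = growth of cultures given vehicle only.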 Particulars: S. cerevisiae sgs1 mgt1 strain, active compounds read high. An outline of the steps: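 This yeast growth screen uses a strain with defined DNA-repair lesions; compound-treated growth is compared with vehicle-treated growth.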
Assay [4] can be described thus: NCI Yeast Anticancer Drug Screen. Data for the cln2 rad14 strain (AID 165).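 Note: 0% = growth equal to vehicle treated cultures.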 Particulars: S. cerevisiae cln2 rad14 strain, active compounds read high. The method, boiled down:
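Growth inhibition, relative to vehicle-treated controls, is the read-out. The test organism is a yeast strain with defined genetic alterations, cln2 rad14.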

Assay [5] in a line: NCI Yeast Anticancer Drug Screen. Data for the bub3 strain (AID 167). Particulars: S. cerevisiae bub3 mutant strain, active compounds read high. The method, boiled down: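 Screening used yeast with an engineered genetic alteration affecting cell cycle control. Compound-exposed cultures were compared with vehicle cultures, and reduced growth was taken as inhibition.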
Assay [6] in a line: NCI Yeast Anticancer Drug Screen. Data for the mlh1 rad18 strain (AID 175). Particulars: S. cerevisiae mlh1 rad18 strain growth inhibition, active compounds read high. An outline of the steps:
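Cells of a genetically altered yeast strain, deficient in DNA damage repair, were treated with compound. Their growth was then compared with that of vehicle-treated cultures to give inhibition.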

[7] abbreviates: at 5.0 µM (retest, dose inferred, filed as 0.5).
Setting [8] is: at 50.0 µM (retest, dose inferred, filed as 5.0).

Consider `Cc1cc(C)c2c(c1)sc1nncn12`, for which the growth inhibition was 62% in assay [1] (setting [7]); 96% (active) in assay [1] (setting [8]); 97.9% (active) in assay [1] (at 50.0 µM); 57% in assay [2] (setting [7]); 96% (active) in assay [2] (setting [8]); 97.8% (active) in assay [2] (at 50.0 µM). In addition, the growth inhibition was 53% in assay [3] (setting [7]); 97% (active) in assay [3] (setting [8]); 96% (active) in assay [3] (at 50.0 µM); 46% in assay [4] (setting [7]); 96% (active) in assay [4] (setting [8]); 97.6% (active) in assay [4] (at 50.0 µM). Moreover, the growth inhibition is 70% (active) in assay [5] (setting [7]); 97% (active) in assay [5] (setting [8]); 98.9% (active) in assay [5] (at 50.0 µM); 93% (active) in assay [6] (setting [7]); 97% (active) in assay [6] (setting [8]); 98.9% (active) in assay [6] (at 50.0 µM).
Consider `OC1CC2CCC(C1)N2CCCN1c2ccccc2Sc2ccc(Cl)cc21` (stereo not drawn), for which the growth inhibition in assay [1] (setting [7]) is 12%; in assay [1] (setting [8]) it was 99% (active); in assay [1] (at 50.0 µM) it was 99% (active); in assay [2] (setting [7]), 13%; in assay [2] (setting [8]), 80% (active); in assay [2] (at 50.0 µM), 97.2% (active). For the same compound, the growth inhibition in assay [3] (setting [7]) is -4%; in assay [3] (setting [8]), 61%; in assay [3] (at 50.0 µM), 99.1% (active); in assay [4] (setting [7]) it was -23%; in assay [4] (setting [8]), 74% (active); in assay [4] (at 50.0 µM) it was 97.5% (active). Moreover, the growth inhibition was -20% in assay [5] (setting [7]); 97% (active) in assay [5] (setting [8]); 99.2% (active) in assay [5] (at 50.0 µM); 10% in assay [6] (setting [7]); 97% (active) in assay [6] (setting [8]); 94.4% (active) in assay [6] (at 50.0 µM).
Consider `Cc1ccc(C(CN)(CCBr)c2ccc(C)cc2)cc1`, for which the growth inhibition is 63% in assay [1] (setting [7]); 99% (active) in assay [1] (setting [8]); 99.5% (active) in assay [1] (at 50.0 µM); 50% in assay [2] (setting [7]); 98% (active) in assay [2] (setting [8]); 99.5% (active) in assay [2] (at 50.0 µM). In addition, the growth inhibition in assay [3] (setting [7]) was 59%; in assay [3] (setting [8]), 99% (active); in assay [3] (at 50.0 µM), 99.7% (active); in assay [4] (setting [7]), 19%; in assay [4] (setting [8]), 90% (active); in assay [4] (at 50.0 µM), 99.4% (active). For the same compound, the growth inhibition is 36% in assay [5] (setting [7]); 91% (active) in assay [5] (setting [8]); 99% (active) in assay [5] (at 50.0 µM); 92% (active) in assay [6] (setting [7]); 98% (active) in assay [6] (setting [8]); 99.5% (active) in assay [6] (at 50.0 µM).
In the case of `CCCc1cc(-c2ccc(O)c(CCC)c2)ccc1O`, the growth inhibition in assay [1] (setting [7]) is 92% (active); in assay [1] (setting [8]), 99% (active); in assay [1] (at 50.0 µM) it was 99.6% (active); in assay [2] (setting [7]), 98% (active); in assay [2] (setting [8]), 99% (active); in assay [2] (at 50.0 µM) it was 99.7% (active). Further, the growth inhibition in assay [3] (setting [7]) was 90% (active); in assay [3] (setting [8]), 99% (active); in assay [3] (at 50.0 µM), 99.5% (active); in assay [4] (setting [7]), 96% (active); in assay [4] (setting [8]) it was 99% (active); in assay [4] (at 50.0 µM), 99.3% (active). Further, the growth inhibition in assay [5] (setting [7]) was 99% (active); in assay [5] (setting [8]) it was 100% (active); in assay [5] (at 50.0 µM), 99.7% (active); in assay [6] (setting [7]), 96% (active); in assay [6] (setting [8]), 99% (active); in assay [6] (at 50.0 µM) it was 99.2% (active).
Consider `CCOC(=O)C(CCOC)C(=O)OCC`, for which the growth inhibition in assay [1] (setting [7]) was 4%; in assay [1] (setting [8]), 81% (active); in assay [1] (at 50.0 µM), 73.3% (active); in assay [2] (setting [7]), 0%; in assay [2] (setting [8]), 30%; in assay [2] (at 50.0 µM), 70.9% (active). Moreover, the growth inhibition in assay [3] (setting [7]) is 1%; in assay [3] (setting [8]), 46%; in assay [3] (at 50.0 µM), 43.9%; in assay [4] (setting [7]), 3%; in assay [4] (setting [8]), 65%; in assay [4] (at 50.0 µM) it was 41.8%. Moreover, the growth inhibition was 1% in assay [5] (setting [7]); 48% in assay [5] (setting [8]); 95.7% (active) in assay [5] (at 50.0 µM); 5% in assay [6] (setting [7]); 72% (active) in assay [6] (setting [8]); 43.6% in assay [6] (at 50.0 µM).
With `O=C1CCC/C1=C\c1ccccc1`, the growth inhibition in assay [1] (setting [7]) is 7%; in assay [1] (setting [8]), 15%; in assay [1] (at 50.0 µM), 3.05%; in assay [2] (setting [7]) it was 7%; in assay [2] (setting [8]) it was 5%; in assay [2] (at 50.0 µM), 7.6%. The growth inhibition is 3% in assay [3] (setting [7]); 6% in assay [3] (setting [8]); 1.4% in assay [3] (at 50.0 µM); -2% in assay [4] (setting [7]); -13% in assay [4] (setting [8]); 49.3% in assay [4] (at 50.0 µM). Besides, the growth inhibition in assay [5] (setting [7]) is -2%; in assay [5] (setting [8]) it was 5%; in assay [5] (at 50.0 µM), 6.1%; in assay [6] (setting [7]), 1%; in assay [6] (setting [8]), 4%; in assay [6] (at 50.0 µM) it was 2.2%.

Values taken from PubChem BioAssay (NCI).
